Results: PubChem BioAssay (NCI)
Compounds without any hit were thinned out: in the full panel of roughly 83,000, 20% have a hit.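 Step 1: grow cells in 96-well plates. Step 2: add test compound at a single concentration. Step 3: incubate 48 h. Step 4: record percent growth.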 The source made the active and inactive calls. Rule for the calls: active = growth percent below 10; inactive = the rest.

What was measured:
Experiment in all cases: NCI-60 one-dose screen, 48 h (100 = growth as untreated, 0 = no growth, -100 = all killed)
Conditions in all cases: 10 µM
EKVX NSCLC = tested on: EKVX NSCLC
SN12C renal = tested on: SN12C renal
UO-31 renal = tested on: UO-31 renal
TK-10 renal = tested on: TK-10 renal
ACHN renal = tested on: ACHN renal
CAKI-1 renal = tested on: CAKI-1 renal
CCRF-CEM leukemia = tested on: CCRF-CEM leukemia
MOLT-4 leukemia = tested on: MOLT-4 leukemia
SR leukemia = tested on: SR leukemia
RPMI-8226 leukemia = tested on: RPMI-8226 leukemia
OVCAR-8 ovarian = tested on: OVCAR-8 ovarian
OVCAR-5 ovarian = tested on: OVCAR-5 ovarian
SK-OV-3 ovarian = tested on: SK-OV-3 ovarian
IGROV1 ovarian = tested on: IGROV1 ovarian
OVCAR-3 ovarian = tested on: OVCAR-3 ovarian
HS 578T breast = tested on: HS 578T breast
NCI/ADR-RES ovarian = tested on: NCI/ADR-RES ovarian
OVCAR-4 ovarian = tested on: OVCAR-4 ovarian
T-47D breast = tested on: T-47D breast

Measured: growth

COc1ccc(-c2csc(NC(=O)CSc3nc(C)c(-c4ccccc4)n3Nc3ccccc3)n2)cc1
inactive: EKVX NSCLC 38.3% | SN12C renal 42.1% | TK-10 renal 86.1% | ACHN renal 59% | CAKI-1 renal 20% | CCRF-CEM leukemia 28.3% | MOLT-4 leukemia 31.1% | SR leukemia 40.7% | RPMI-8226 leukemia 30.7% | OVCAR-8 ovarian 31.7% | OVCAR-5 ovarian 81.2% | SK-OV-3 ovarian 88.3% | IGROV1 ovarian 41.8% | OVCAR-3 ovarian 56.6% | HS 578T breast 19.8% | NCI/ADR-RES ovarian 12.1%
active: UO-31 renal 4.89%

CCCCC(CCCCCC(CCCC)NCc1ccc2c(c1)OCO2)NCc1ccc2c(c1)OCO2 (stereo unspecified)
active: EKVX NSCLC -75.2% | SN12C renal -92.6% | UO-31 renal -100% | TK-10 renal -88% | ACHN renal -100% | CAKI-1 renal -87.9% | CCRF-CEM leukemia -32.8% | MOLT-4 leukemia -66.7% | SR leukemia -64.8% | RPMI-8226 leukemia -59.2% | OVCAR-8 ovarian -83.2% | OVCAR-5 ovarian -100% | OVCAR-4 ovarian -98.9% | SK-OV-3 ovarian -100% | IGROV1 ovarian -100% | OVCAR-3 ovarian -100% | HS 578T breast -67.7% | NCI/ADR-RES ovarian -99% | T-47D breast -76.6%

COc1ccc(OC)c2c1C(=O)CC2C (stereo unspecified)
inactive: EKVX NSCLC 98.7% | SN12C renal 99.3% | UO-31 renal 83.7% | TK-10 renal 118% | ACHN renal 113% | CAKI-1 renal 97.6% | CCRF-CEM leukemia 101% | MOLT-4 leukemia 112% | SR leukemia 113% | RPMI-8226 leukemia 106% | OVCAR-8 ovarian 105% | IGROV1 ovarian 100% | OVCAR-3 ovarian 101% | HS 578T breast 98.2% | NCI/ADR-RES ovarian 108% | T-47D breast 98.8%

COc1ccc(OC)c(/C=C/c2nc(SC)n(-c3ccc(Cl)cc3)n2)c1
inactive: EKVX NSCLC 61.4% | SN12C renal 80.3% | UO-31 renal 39.6% | TK-10 renal 92.3% | ACHN renal 67.9% | CAKI-1 renal 64.5% | CCRF-CEM leukemia 71.4% | MOLT-4 leukemia 73% | SR leukemia 41.5% | OVCAR-8 ovarian 78.5% | OVCAR-4 ovarian 70% | SK-OV-3 ovarian 83.8% | IGROV1 ovarian 61.8% | HS 578T breast 91.2% | T-47D breast 42.8%

CN(C)c1ccc(Cc2ccc(N(C)C)cc2Cl)c(Cl)c1
inactive: EKVX NSCLC 103% | SN12C renal 99.2% | UO-31 renal 67.6% | TK-10 renal 88.9% | ACHN renal 98.4% | CAKI-1 renal 99.1% | CCRF-CEM leukemia 91.6% | MOLT-4 leukemia 46% | SR leukemia 88.9% | RPMI-8226 leukemia 81.1% | OVCAR-8 ovarian 101% | OVCAR-5 ovarian 99.6% | OVCAR-4 ovarian 78.6% | SK-OV-3 ovarian 103% | IGROV1 ovarian 90.7% | OVCAR-3 ovarian 94.9% | NCI/ADR-RES ovarian 101% | T-47D breast 87.1%

CC1(C)CCC(=NNC(N)=S)CC1
inactive: EKVX NSCLC 90% | SN12C renal 105% | UO-31 renal 83.9% | TK-10 renal 75.9% | ACHN renal 99.7% | CAKI-1 renal 96.2% | CCRF-CEM leukemia 30.3% | MOLT-4 leukemia 99.8% | SR leukemia 116% | RPMI-8226 leukemia 103% | OVCAR-8 ovarian 100% | OVCAR-5 ovarian 109% | OVCAR-4 ovarian 112% | SK-OV-3 ovarian 117% | IGROV1 ovarian 116% | OVCAR-3 ovarian 112% | HS 578T breast 103% | NCI/ADR-RES ovarian 105% | T-47D breast 95.2%

O=C(C[n+]1ccccc1)c1ccc2ccccc2c1
inactive: EKVX NSCLC 88.2% | SN12C renal 93.8% | UO-31 renal 74% | TK-10 renal 102% | ACHN renal 102% | CAKI-1 renal 96.7% | CCRF-CEM leukemia 95.9% | MOLT-4 leukemia 96% | SR leukemia 92.1% | RPMI-8226 leukemia 93.4% | OVCAR-8 ovarian 89% | OVCAR-5 ovarian 75.9% | OVCAR-4 ovarian 86.3% | SK-OV-3 ovarian 101% | IGROV1 ovarian 105% | OVCAR-3 ovarian 95% | NCI/ADR-RES ovarian 92% | T-47D breast 87.2%

CN(C)CCCn1c(=O)c2ccccc2c2cnc3[nH]ccc3c21
active: UO-31 renal 0.877% | TK-10 renal 8.77% | ACHN renal -1.65% | MOLT-4 leukemia -5.39% | SR leukemia -35% | RPMI-8226 leukemia -23.6% | OVCAR-8 ovarian 6.28% | OVCAR-4 ovarian 2.71% | SK-OV-3 ovarian 4.51% | IGROV1 ovarian 9.28% | T-47D breast -11.3%
inactive: EKVX NSCLC 10.5% | SN12C renal 10.2% | CAKI-1 renal 22.5% | CCRF-CEM leukemia 18.6% | OVCAR-5 ovarian 19.5% | OVCAR-3 ovarian 17.9% | HS 578T breast 24.8% | NCI/ADR-RES ovarian 26.5%

COc1ccc(OC)c(/C=C/c2nc(SCc3ccccc3)n(-c3ccc(Cl)cc3)n2)c1
inactive: EKVX NSCLC 74.3% | SN12C renal 74.2% | TK-10 renal 105% | ACHN renal 80.8% | CCRF-CEM leukemia 24.2% | MOLT-4 leukemia 30.4% | SR leukemia 19.5% | RPMI-8226 leukemia 42.5% | OVCAR-8 ovarian 83.6% | OVCAR-5 ovarian 102% | SK-OV-3 ovarian 86.2% | IGROV1 ovarian 43.9% | OVCAR-3 ovarian 17.3% | NCI/ADR-RES ovarian 19.1% | T-47D breast 78%
active: UO-31 renal -48.7% | CAKI-1 renal 0.228% | HS 578T breast -2.4%

Nc1cc2c(cc1Cl)-c1ccc([N+](=O)[O-])cc1/C2=N\O
inactive: EKVX NSCLC 66% | SN12C renal 88.2% | UO-31 renal 33.3% | TK-10 renal 48.7% | ACHN renal 63.3% | CAKI-1 renal 55.6% | CCRF-CEM leukemia 28.7% | MOLT-4 leukemia 37.9% | SR leukemia 10.8% | RPMI-8226 leukemia 44.7% | OVCAR-8 ovarian 99.5% | OVCAR-5 ovarian 145% | OVCAR-4 ovarian 88.9% | SK-OV-3 ovarian 97% | IGROV1 ovarian 57.1% | OVCAR-3 ovarian 86.6% | HS 578T breast 106% | NCI/ADR-RES ovarian 95.1% | T-47D breast 101%

CCN(CC)Cc1cc(Nc2ccnc3cc(Cl)ccc23)ccc1OC
inactive: EKVX NSCLC 97.2% | SN12C renal 91.2% | UO-31 renal 55.9% | TK-10 renal 94.9% | ACHN renal 97% | CAKI-1 renal 102% | CCRF-CEM leukemia 69.1% | MOLT-4 leukemia 78.9% | SR leukemia 83.2% | RPMI-8226 leukemia 72.2% | OVCAR-8 ovarian 91.7% | OVCAR-4 ovarian 68.2% | SK-OV-3 ovarian 102% | IGROV1 ovarian 94.5% | OVCAR-3 ovarian 93.6% | NCI/ADR-RES ovarian 89.5% | T-47D breast 102%

O=[P@@]1(c2ccccc2)O[C@H](COCc2ccccc2)[C@@H](OCc2ccccc2)[C@H](OCc2ccccc2)[C@H]1O
active: HS 578T breast -10.7%
inactive: EKVX NSCLC 70.7% | SN12C renal 82.9% | UO-31 renal 90.5% | TK-10 renal 76% | ACHN renal 78.7% | CAKI-1 renal 72.8% | CCRF-CEM leukemia 92.3% | MOLT-4 leukemia 94.3% | SR leukemia 103% | RPMI-8226 leukemia 89.6% | OVCAR-8 ovarian 45% | OVCAR-5 ovarian 99.3% | SK-OV-3 ovarian 38.7% | IGROV1 ovarian 78.3% | OVCAR-3 ovarian 59.5% | NCI/ADR-RES ovarian 73.4% | T-47D breast 72.8%

CNc1ccc(CSc2ccc(C)cc2)cc1
inactive: EKVX NSCLC 102% | SN12C renal 29.4% | UO-31 renal 24.1% | TK-10 renal 86.1% | ACHN renal 108% | CAKI-1 renal 73.2% | CCRF-CEM leukemia 43.7% | MOLT-4 leukemia 82.6% | SR leukemia 80.4% | RPMI-8226 leukemia 20.8% | OVCAR-8 ovarian 91.1% | OVCAR-5 ovarian 101% | OVCAR-4 ovarian 34% | IGROV1 ovarian 78.6% | OVCAR-3 ovarian 90.6% | HS 578T breast 95.8% | NCI/ADR-RES ovarian 92.1% | T-47D breast 64.5%

Cc1ccc(Nc2nnc(-c3cc(-c4ccncc4)n(-c4ccccc4)n3)s2)cc1
inactive: EKVX NSCLC 97.7% | SN12C renal 88.5% | UO-31 renal 40.3% | TK-10 renal 102% | ACHN renal 83% | CAKI-1 renal 85.9% | CCRF-CEM leukemia 35.7% | MOLT-4 leukemia 59.5% | SR leukemia 63.6% | RPMI-8226 leukemia 38.6% | OVCAR-8 ovarian 63.5% | OVCAR-5 ovarian 104% | SK-OV-3 ovarian 100% | IGROV1 ovarian 89.2% | OVCAR-3 ovarian 118% | HS 578T breast 61.9% | NCI/ADR-RES ovarian 59.2%

COc1cc(/C(=C2/O[C@@H]([C@H]3COC(C)(C)O3)[C@H]3OC(C)(C)O[C@@H]23)c2ccc3ccccc3c2)cc(OC)c1OC
active: ACHN renal 0.857% | OVCAR-3 ovarian -6.76%
inactive: EKVX NSCLC 53.7% | SN12C renal 24.8% | UO-31 renal 46.8% | TK-10 renal 22.7% | CAKI-1 renal 38.7% | CCRF-CEM leukemia 82.2% | MOLT-4 leukemia 62.4% | SR leukemia 51.4% | RPMI-8226 leukemia 36.8% | OVCAR-8 ovarian 18.9% | OVCAR-5 ovarian 38.2% | OVCAR-4 ovarian 25.7% | SK-OV-3 ovarian 51.4% | IGROV1 ovarian 21.4% | NCI/ADR-RES ovarian 25.9%

COC(=O)c1ccc(=O)oc1
inactive: EKVX NSCLC 98.6% | SN12C renal 85.8% | UO-31 renal 75.7% | TK-10 renal 103% | ACHN renal 98.9% | CAKI-1 renal 101% | CCRF-CEM leukemia 101% | MOLT-4 leukemia 94% | SR leukemia 89.2% | RPMI-8226 leukemia 93.7% | OVCAR-8 ovarian 104% | OVCAR-5 ovarian 89.1% | OVCAR-4 ovarian 102% | SK-OV-3 ovarian 107% | IGROV1 ovarian 112% | OVCAR-3 ovarian 116% | NCI/ADR-RES ovarian 97.1% | T-47D breast 96.3%

Cc1cc(O)c(C(C)(C)C)cc1Sc1cc(C(C)(C)C)c(O)cc1C
inactive: EKVX NSCLC 40.7% | SN12C renal 58.2% | UO-31 renal 37.5% | TK-10 renal 81% | ACHN renal 60.7% | CAKI-1 renal 32.3% | CCRF-CEM leukemia 18.2% | RPMI-8226 leukemia 12.8% | OVCAR-8 ovarian 73.6% | OVCAR-5 ovarian 90.4% | OVCAR-4 ovarian 28.3% | SK-OV-3 ovarian 65.3% | IGROV1 ovarian 39.1% | OVCAR-3 ovarian 29.3% | NCI/ADR-RES ovarian 30.7% | T-47D breast 18.6%
active: MOLT-4 leukemia 1.49% | SR leukemia -33.1%
